High-throughput results deposited in PubChem BioAssay by Sanford-Burnham Center for Chemical Genomics.
Hits are enriched below; roughly 4% of the tested compounds scored in any of these assays.
TROY signal inh: TROY signaling inhibition | inhibition, % at 10 µM | AID 1347056 | 360,000 compounds, 0.98% hits | Q293 LMP1-TROYcd NF-kB luciferase reporter, 4 h;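 active means compounds whose plate-normalised and pattern-corrected inhibition of the luciferase reporter signal at the single screening dose is 50% or more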
Peg3 promoter: reduces Peg3 promoter-driven luciferase expression in HeLa; 360,000 compounds, 1.7% hits; AID 588405; HeLa PEG-Prom luciferase reporter, luminescence, overnight; inhibition, % at 20 µM;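 active means inhibition of at least 50% at 20 µM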
CF NFkB block: blocks PAF-induced NF-kB reporter in cystic fibrosis cells | KKLEB NF-kB-GFP reporter, GFP fluorescence overnight | inhibition, % at 5 µM | 360,000 compounds, 0.86% hits | AID 588850;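 active means at least 50% inhibition at 5 µM, scaled per plate between neutral and stimulator controls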;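 further: PAF is a Pseudomonas aeruginosa culture filtrate used as stimulus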
TWEAK Fn14 block: TWEAK-Fn14 signaling inhibition; TWEAK-stimulated Fn14 reporter cells, luciferase luminescence, 8 h; inhibition, % at 10 µM; 360,000 compounds, 2% hits; in the data active means inhibition above about 50%
HIF-2a block: blocks HIF-2a reporter activity | 786-0 RCC cells HIF-2a reporter, luciferase luminescence, overnight | inhibition, % at 18.8 µM | 360,000 compounds, 0.72% hits;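 active means inhibition of the luminescence signal of 40% or more relative to plate controls, in a single-dose primary screen at 18.75 µM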
KKLEB tox: CF airway cell cytotoxicity counter-screen. KKLEB CF airway cells viability, ATPlite luminescence, overnight; stronger effect = lower value; cells stimulated with P. aeruginosa culture filtrate. activity change (cytotoxicity), % at 5 µM. 360,000 compounds, 0.36% hits. AID 602141;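 active means corrected activity change at or below -50% at 5 µM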
Large screens that a line does not name were inactive.

O=C(Nc1ccccc1)C1=C[C@H](C2CCCCC2)C[C@H](OCc2ccc(CO)cc2)O1	TROY signal inh 66
Cc1ccc2c(COC(=O)C3=COCCO3)cc(=O)oc2c1	TWEAK Fn14 block 81
O=C(O)CCCNS(=O)(=O)c1ccc2ccccc2c1	none
O=C(CN1C(=O)/C(=C2\SC(=S)N(C3CCS(=O)(=O)C3)C2=O)c2ccccc21)Nc1ccccc1 (centres undefined)	CF NFkB block 53
Nc1c(C(=O)NCCN2CCOCC2)c2nc3ccccc3nc2n1CCc1ccccc1	TROY signal inh 69.1
O=C1c2cccc3cccc(c23)C(=O)N1CC1CCN(CC(O)COc2ccc3ccccc3c2)CC1 (centres undefined)	Peg3 promoter 100
N#C/C(=N\Nc1cccc(C(F)(F)F)c1)C(=O)c1csc(-c2cccnc2)n1	TROY signal inh 66, CF NFkB block 53
COc1ccc2c(c1)[nH]c1c(N3CCN(Cc4ccc5c(c4)OCO5)CC3)ncnc12	TROY signal inh 66, TWEAK Fn14 block 100
Cc1nc(CN(C)c2ncnc3ccc(-c4ccc5c(c4)OCO5)cc23)cs1	HIF-2a block 55
CCCN(C(=O)c1cc(CC)c(C)s1)c1c(N)n(Cc2ccccc2)c(=O)[nH]c1=O	none
CCC(C)NC(=O)CC(NS(=O)(=O)c1ccc(Cl)cc1)c1ccco1 (centres undefined)	TWEAK Fn14 block 59
CC1C(c2ccccc2)N(C)C(c2ccccc2)C(C)C1(O)C#Cc1ccccc1 (centres undefined)	Peg3 promoter 62
CCc1c(C)sc(NC(=O)Cc2ccccc2C)c1C(=O)N1CCOCC1	none
COc1ccccc1CN1CC(=O)N2CSC[C@H]2C1=O	none
N/C(=N\OC(=O)c1ccc(Br)o1)c1ccccn1	TROY signal inh 50.5, TWEAK Fn14 block 60.4
O=C(NCCc1ccccc1)c1cccc(N2CCCC2=O)c1	TROY signal inh 62, TWEAK Fn14 block 83
COc1ccc(-c2nc(CSCC(=O)NCc3ccco3)c(C)o2)cc1	TWEAK Fn14 block 69
Cc1ccc(C)c(OCC(O)CN2CCN(CCN3C(=O)c4cccc5cccc(c45)C3=O)CC2)c1 (centres undefined)	Peg3 promoter 89
CC(=O)c1cccc(NC(=O)C2Cc3c(-c4cccc(C(C)=O)c4)ccnc3O2)c1 (centres undefined)	none
Fc1cc2[nH]c(=S)[nH]c2c(Br)c1N1CCSCC1	none
CCC1(C)Cc2c(sc3nnn(CC(=O)Nc4cccc5ccccc45)c(=O)c23)CO1 (centres undefined)	Peg3 promoter 56.5
Cc1ccc2[nH]c(C(=O)NN=C3CCCCC3)c(-c3ccccc3)c2c1	TWEAK Fn14 block 50.9
O=C(Nc1ccc(-c2nc3ccccc3s2)cc1)C1=COCCO1	TROY signal inh 77, TWEAK Fn14 block 91, KKLEB tox -53
Cc1ccc(S(=O)(=O)NCC(=O)OCc2cc(=O)oc3cc(C)ccc23)cc1	none
C[C@H](c1ccccc1)N1C[C@H](COCc2ccccc2)Oc2cc(N3CC[C@@H](O)C3)ccc2S1(=O)=O	none (no result: Peg3 promoter, CF NFkB block, KKLEB tox)
Cc1cc(C)n(C(=O)/C(C#N)=N\Nc2ccccc2[N+](=O)[O-])n1	none
COCCNc1ncnc2c1cnn2-c1ccc(Cl)cc1	TWEAK Fn14 block 54
CNC(=O)c1cc(Nc2nnc(-c3ccc(C)c(S(N)(=O)=O)c3)c3ccccc23)ccc1OC	none
Clc1ccc(-n2ncc3c(N4CCCC4)ncnc32)cc1	TROY signal inh 80, TWEAK Fn14 block 100
COc1cc(C(O)c2nc(-c3ccccc3)cs2)ccc1F (centres undefined)	none
CN(C)CCCN1c2ccc3ccccc3c2Sc2cccc(Cl)c21	none
COc1cc(-c2coc3c(C(=O)NCc4ccc(N(C)C)cc4)cccc23)ccc1O	none
Oc1c(C(Nc2nc3ccccc3s2)c2ccco2)ccc2cccnc12 (centres undefined)	TWEAK Fn14 block 57
Cc1ccc(S(=O)(=O)N2CCC(C(=O)NCCCN3CCOCC3)CC2)cc1C	none
COc1ccccc1/C=C1\CCCC2=C1Nc1nnnn1C2c1ccccc1OC (centres undefined)	Peg3 promoter 101.3
NC(=O)c1nsc(C(=O)N(c2cccc(F)c2)C(C(=O)NC2CCCC2)c2ccco2)c1N (centres undefined)	none
